Some test systems named below: DU-145 prostate; MALME-3M melanoma; MDA-MB-231 breast; RXF 393 renal; SF-268 CNS; SF-295 CNS; SF-539 CNS; UACC-257 melanoma; M14 melanoma; HCT-15 colon; HT29 colon; SNB-75 CNS; SNB-19 CNS; U251 CNS; PC-3 prostate; SK-MEL-5 melanoma; UACC-62 melanoma; LOX IMVI melanoma; SK-MEL-28 melanoma.
Holding throughout (test): NCI-60 one-dose screen, 48 h (100 = growth as untreated, 0 = no growth, -100 = all killed)
Holding throughout (conditions): 10 µM unless noted

The panel holds about 83,000 compounds, 20% with a hit somewhere; the sample as a whole holds those more often.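 Cell lines were cultured in 96-well plates, exposed to a single compound concentration, and assessed for percent growth 48 hours later.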 A number with no mark means an inactive call. Calls of active or inactive are those of the source. Rule for the calls: active = growth percent below 10; inactive = the rest.

In the case of `COc1cc(-c2nc(-c3ccc(-c4nc5ccc(F)cc5[nH]4)cc3)no2)cc(OC)c1OC`, the growth is 68.5% in the experiment with DU-145 prostate; 46% with MALME-3M melanoma; 9.59% (active) in the experiment with MDA-MB-231 breast; -3.77% (active) in the experiment with RXF 393 renal; 35.8% in the experiment on SF-268 CNS; 22.5% with SF-295 CNS. The growth in the experiment with SF-539 CNS was 33.9%; in the experiment with UACC-257 melanoma it was 80.1%; in the experiment on M14 melanoma, 43.6%; in the experiment on HCT-15 colon it was 19.4%; in the experiment with HT29 colon, 9.19% (active); in the experiment with SNB-75 CNS, 76.6%. Besides, the growth in the experiment with SNB-19 CNS was 73.1%; in the experiment with U251 CNS it was 46.1%; with PC-3 prostate it was 6.63% (active); in the experiment on SK-MEL-5 melanoma, 20.7%; with UACC-62 melanoma, 20.9%; in the experiment on LOX IMVI melanoma it was 24.8%. The growth with SK-MEL-28 melanoma is 60.6%.
With `N#CCCn1cnc2c(N)ncnc21`, the growth was 108% in the experiment with DU-145 prostate; 125% in the experiment on MALME-3M melanoma; 94.2% with MDA-MB-231 breast; 120% with RXF 393 renal; 110% in the experiment on SF-268 CNS; 102% in the experiment with SF-295 CNS. In addition, the growth in the experiment on SF-539 CNS is 97.8%; in the experiment with UACC-257 melanoma it was 102%; in the experiment with M14 melanoma, 102%; with HCT-15 colon it was 98.3%; with HT29 colon, 101%; in the experiment on SNB-75 CNS, 93.8%. For the same compound, the growth is 99.4% in the experiment on SNB-19 CNS; 98.8% in the experiment on U251 CNS; 94.2% in the experiment on PC-3 prostate; 113% with SK-MEL-5 melanoma; 96.7% in the experiment on UACC-62 melanoma; 97.1% in the experiment on LOX IMVI melanoma. Also, the growth in the experiment on SK-MEL-28 melanoma was 107%.
For the compound `O=C(c1ccc(OCCN2CCCCC2)cc1)c1c(-c2ccc(O)cc2)sc2cc(O)ccc12`, the growth with MALME-3M melanoma is 99.4%; in the experiment on MDA-MB-231 breast, 72.2%; in the experiment with RXF 393 renal it was 70.2%; in the experiment on SF-268 CNS it was 84.3%; with SF-295 CNS it was 106%; in the experiment with SF-539 CNS, 98.6%. The growth is 92.8% with UACC-257 melanoma; 93.3% in the experiment with M14 melanoma; 91.7% in the experiment on HCT-15 colon; 114% in the experiment on HT29 colon; 53.5% with SNB-75 CNS; 86.7% in the experiment on SNB-19 CNS. The growth is 64.9% in the experiment on U251 CNS; 81.8% in the experiment with PC-3 prostate; 71.5% in the experiment with SK-MEL-5 melanoma; 92.1% in the experiment on UACC-62 melanoma; 78.4% with LOX IMVI melanoma; 88.3% in the experiment on SK-MEL-28 melanoma.
`COc1ccccc1CNCCCN1C(=O)c2ccc3c4c(ccc(c24)C1=O)C(=O)N(CCCNCCCN)C3=O`: the growth was -1.55% (active) with DU-145 prostate; -41.9% (active) in the experiment with MALME-3M melanoma; 12.2% in the experiment on MDA-MB-231 breast; -36.9% (active) with RXF 393 renal; -0.397% (active) in the experiment with SF-268 CNS; 14.5% in the experiment with SF-295 CNS. In addition, the growth in the experiment on SF-539 CNS is 8.47% (active); in the experiment on UACC-257 melanoma, -74.4% (active); with M14 melanoma, -44.1% (active); in the experiment on HCT-15 colon it was 8.83% (active); with HT29 colon, -31.5% (active); in the experiment with SNB-75 CNS, 46%. For the same compound, the growth in the experiment with SNB-19 CNS was 11.9%; in the experiment with U251 CNS it was -72.5% (active); in the experiment on PC-3 prostate it was 18.7%; in the experiment with SK-MEL-5 melanoma, -97.8% (active); in the experiment with UACC-62 melanoma, -50% (active); with LOX IMVI melanoma, -7.09% (active). Besides, in the experiment with SK-MEL-28 melanoma, the growth is 22.7%.
`COc1cc(NC(=O)CSc2nc3ccc(Cl)cc3c(=O)n2-c2ccccc2)cc(OC)c1OC`: the growth in the experiment on DU-145 prostate is 102%; with MALME-3M melanoma, 88%; in the experiment on MDA-MB-231 breast it was 77.8%; in the experiment with RXF 393 renal, 95%; with SF-268 CNS, 90.9%; with SF-295 CNS, 87.5%. In addition, the growth with SF-539 CNS is 93.9%; in the experiment with UACC-257 melanoma, 102%; in the experiment with M14 melanoma it was 94%; in the experiment with HCT-15 colon it was 99.6%; with HT29 colon it was 110%; with SNB-75 CNS, 71.6%. Further, the growth was 99.9% with SNB-19 CNS; 92.5% with U251 CNS; 80.6% in the experiment on PC-3 prostate; 83.8% with SK-MEL-5 melanoma; 75% in the experiment with UACC-62 melanoma; 90.8% in the experiment with LOX IMVI melanoma. Also, the growth in the experiment on SK-MEL-28 melanoma is 97.2%.
Take `COc1cc(CN(c2ccc(C)cc2)C2OC(=O)c3ccccc32)cc(OC)c1OC` (stereo not given): the growth with DU-145 prostate is 25%; in the experiment with MALME-3M melanoma, 63.4%; in the experiment on MDA-MB-231 breast it was 64.6%; in the experiment with RXF 393 renal, 22.3%; in the experiment with SF-268 CNS, 34.1%; with SF-295 CNS, 16.8%. Further, the growth was 5.91% (active) with SF-539 CNS; 94.2% with UACC-257 melanoma; -10% (active) in the experiment with M14 melanoma; 6.19% (active) with HCT-15 colon; 18.9% with HT29 colon; 6.43% (active) in the experiment with SNB-75 CNS. Further, the growth in the experiment with SNB-19 CNS was 38.6%; in the experiment with U251 CNS, 32.3%; with PC-3 prostate, 51.8%; in the experiment with UACC-62 melanoma it was 45.9%; in the experiment with LOX IMVI melanoma, 42.7%; in the experiment on SK-MEL-28 melanoma, 51.8%.
As for `CC[C@]1(O)C[C@H]2CN(CCc3c([nH]c4ccccc34)C(C(=O)OC)(c3cc4c(cc3OC)N(C)[C@H]3[C@@](O)(C(=O)OC)[C@H](OC(C)=O)[C@]5(CC)[C@@H]6C[C@@H]6CN6CC[C@]43[C@@H]65)C2)C1` (stereo not given in full), the growth was 12.1% in the experiment with DU-145 prostate; 20.5% in the experiment on MALME-3M melanoma; -12% (active) in the experiment with MDA-MB-231 breast; 35% with RXF 393 renal; -4.98% (active) in the experiment on SF-268 CNS; -15.1% (active) with SF-295 CNS. Also, the growth with SF-539 CNS is -22% (active); with UACC-257 melanoma it was 68.2%; in the experiment with M14 melanoma, -72% (active); in the experiment with HCT-15 colon it was 19.5%; in the experiment on HT29 colon, 7.29% (active); with SNB-75 CNS, -14.6% (active). Besides, the growth in the experiment with SNB-19 CNS was 24%; with U251 CNS, 13.7%; with PC-3 prostate, 18.9%; in the experiment on SK-MEL-5 melanoma, -80.1% (active); in the experiment on UACC-62 melanoma, 14.5%; with LOX IMVI melanoma, 5.88% (active). In the experiment with SK-MEL-28 melanoma, the growth is 53.7%.
As for `O=C1OCC2=C1C(c1ccccc1)c1cc3c(cc1N2CCO)CCC3` (stereo not given), the growth with DU-145 prostate is 2.03% (active); in the experiment on MALME-3M melanoma, 50.2%; with MDA-MB-231 breast, 16.4%; with RXF 393 renal it was 11%; in the experiment on SF-268 CNS, 39.2%; with SF-295 CNS, -21.8% (active). Also, the growth with SF-539 CNS is -50.5% (active); in the experiment on UACC-257 melanoma, 61.7%; in the experiment with M14 melanoma, -15.1% (active); in the experiment with HCT-15 colon, 14.1%; in the experiment on HT29 colon, 6.75% (active); with SNB-75 CNS, 64.4%. The growth is -12.2% (active) with SNB-19 CNS; 12% in the experiment on U251 CNS; 15.7% with PC-3 prostate; -29.2% (active) in the experiment with SK-MEL-5 melanoma; 31.7% in the experiment on UACC-62 melanoma; 28.5% in the experiment on LOX IMVI melanoma. The growth in the experiment on SK-MEL-28 melanoma is 42.7%.

Values taken from PubChem BioAssay (NCI).
